High-throughput results deposited in PubChem by The Scripps Research Institute Molecular Screening Center.
Compounds with a hit are over-represented: about 4.8% of the library has one in this group of screens.
hgDAF-12 ag – agonists of H. glycines DAF-12 nuclear receptor; HEK293 GAL4-hgDAF12 UAS-luciferase reporter, agonist luminescence; normalized to butyrate control; activation, % at 6.8 µM; 1.8% of 370,000 active; AID 687014;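 active means activation above a cutoff set at the mean of all screened compounds plus 3 SD, cut at about 10% in these data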;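 further: 0% = DMSO wells and 100% = sodium butyrate wells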
ssDAF12 agonist – activators of S. stercoralis DAF-12 nuclear receptor; activation, % at 6.8 µM; 1% of 370,000 active; HEK293 ssDAF-12/GRIP1 lit1-tk-luc reporter, luminescence; % of 3 µM dafachronic acid response;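 active means activation above the mean over all tested compounds plus 3 SD, cut at about 0.9% in these data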;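 further: 0% = DMSO-only wells and 100% = 3 µM delta7-dafachronic acid wells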
DAX1 inh-1 – NR0B1 (DAX1) inhibition | AID 504766 | inhibition, % at 6.75 µM | P51843 | HEK293 Gal4-DAX1 luciferase reporter, luminescence | 0.99% of 340,000 active;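 active means inhibition above the mean over all tested compounds plus 3 SD, cut at about 4.2% in these data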;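 further: 0% = DAX1-transfected cells with DMSO and 100% = empty-vector control cells with DMSO; inhibition shows as a rise in luminescence from relieved DAX1 repression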
Target sequence (P51843 207-470 limits assumed): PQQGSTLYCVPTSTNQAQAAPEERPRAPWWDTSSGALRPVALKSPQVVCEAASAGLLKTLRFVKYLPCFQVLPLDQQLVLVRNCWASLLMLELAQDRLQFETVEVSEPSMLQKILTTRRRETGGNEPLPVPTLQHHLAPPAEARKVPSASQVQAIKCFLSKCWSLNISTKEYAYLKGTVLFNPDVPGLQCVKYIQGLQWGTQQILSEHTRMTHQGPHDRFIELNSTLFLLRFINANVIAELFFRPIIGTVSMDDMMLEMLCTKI
SMARCA2 activ – activators of SMARCA2 function; activation, % at 9.1 µM; MG213 cells, MMTV-luciferase reporter, dexamethasone, overnight; AID 652017; 1% of 370,000 active; in the data active means activation above about 7.8%;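 further: 0% = vehicle wells and 100% = reference activator wells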
hcDAF12 agonist – activates DAF-12 receptor from parasite H. contortus. AID 652067. HEK293 hcDAF-12 lit1-tk-luc reporter, luminescence; 0% DMSO, 100% Δ7-dafachronic acid. activation, % at 6.8 µM. 1.4% of 370,000 active;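 active means activation above the mean of all tested compounds plus 3 SD, cut at about 5.5% in these data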;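 further: 100% = response to 3 µM Δ7-dafachronic acid high control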
DAX1 inh-2 – DAX1 (NR0B1) inhibition, primary screen | HEK293T StAR-luciferase reporter, SF-1/DAX-1 repression relief | inhibition, % at 6.8 µM | 1.1% of 370,000 active;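 active means inhibition above the mean over all tested compounds plus 3 SD, cut at about 3.6% in these data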;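 further: 0% = DAX-1 cells with DMSO and 100% = cells lacking DAX-1 with DMSO; higher inhibition means more luminescence from relief of DAX-1 repression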
SMARCA2 conf – confirmation of SMARCA2 (BRM) function activators; shares compounds with SMARCA2 activ; MG213 cells, MMTV-luciferase with dexamethasone, luminescence, overnight; MG213 cells expressing E1A, Rb sequestered; DMSO wells 0%, reference activator 100%; activation, % at 9.1 µM; 30% of 3,500 active;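 active means activation above its plate's cutoff, the mean activation of tested wells plus 3 SD, cut at about 7.9% in these data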
VP16 Luc act – GAL4-VP16 reporter activation counter-screen; shares compounds with SMARCA2 activ; HEK293 GAL4-VP16 pG5luc reporter, luciferase luminescence; scaled: DMSO wells 0%, SAHA wells 100%; activation, % at 9.1 µM; 41% of 3,500 active; AID 686939;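 active means activation above the solvent-only control well mean plus 3 SD, averaged across control plates, cut at about 5.2% in these data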
* hit, by the source's call; · = not tested or not shown.

SMILES | hgDAF-12 ag | ssDAF12 agonist | DAX1 inh-1 | SMARCA2 activ | hcDAF12 agonist | DAX1 inh-2 | SMARCA2 conf | VP16 Luc act
COc1cc(OC)c(C(=O)OCC(=O)NCCC2=CCCCC2)cc1OC | -2 | -1 | 0 | 0 | 1 | -1 | · | ·
CCOc1ncccc1C(=O)Nc1nnc(C)s1 | -1 | -1 | 1 | -2 | -1 | -1 | · | ·
O=C(NCCC1=CCCCC1)C1CCCN(S(=O)(=O)c2cccc3cccnc23)C1 (centres undefined) | -1 | -1 | -1 | 10* | -3 | -1 | -5 | -1
CC(=O)c1ccc(OC(=O)CCc2nc3ccccc3s2)cc1 | -1 | 1 | · | 1 | 4 | 0 | · | ·
Nc1ccc2ccc(N)cc2c1 | -4 | -1 | · | 13* | 0 | -2 | 0 | 2
CCN1CCN(Cc2ccc(NC(=O)c3cc(NC(=O)c4cncc(-c5cccs5)c4)cc(OC)c3)cc2C(F)(F)F)CC1 | 3 | -1 | 2 | 11* | -3 | 1 | 5 | 1
CCn1cc(C(=O)O)c(=O)c2cc(F)c(N3CCN(C(=S)NC(=O)c4ccccc4Cl)CC3)cc21 | 1 | -2 | 4 | 9.1* | -1 | 0 | 3 | 2
Cc1c(Cl)cccc1NC(CC(=O)c1ccccc1)C(=O)O (centres undefined) | 3 | 0 | 1 | 9.7* | 6 | 0 | 7 | 3
COc1cc(Cl)ccc1OCc1cc(C(=O)N(C)C2CCOC2)no1 (centres undefined) | 6 | -1 | 1 | 8.7* | 3 | 1 | 5 | 4
O=C1Nc2c(ccc(Cl)c2Cl)C(=O)C1(F)c1ccccc1 (centres undefined) | 1 | -1 | 1 | 8.3* | 1 | 1 | -3 | 0
Cc1cccc(NC(=O)c2ccc([N+](=O)[O-])o2)n1 | -2 | -1 | -2 | 11* | -1 | -2 | 15* | 3
CCOC(=O)N1CCN(C(=O)Nc2ccccc2Cl)CC1 | 3 | -2 | 0 | 9.0* | -2 | 0 | 1 | 2
Cc1ccc(C(=O)C(C)OC(=O)c2ccc(Cl)nc2)cc1 (centres undefined) | 1 | -1 | 1 | -2 | 0 | 0 | · | ·
COc1ccc2[nH]cc(CCNC(=O)/C=C/[C@H]3O[C@@H](n4cnc5c(NC(=O)c6ccccc6)ncnc54)[C@H](O)[C@@H]3O)c2c1 | -1 | 1 | · | -2 | 0 | 0 | · | ·
COc1ccc2oc(C(=O)OCC(=O)N3CCCCC3C)c(C)c2c1 (centres undefined) | 2 | -1 | 1 | 8.4* | -1 | 2 | 7 | 2
CCc1sc(C(=O)NCc2ccco2)cc1C | -2 | -1 | -1 | 11* | -2 | 0 | -1 | 1
Cn1sccc1=O | 6 | -1 | 1 | 9.4* | -1 | 0 | 17* | 2
COc1cccc(N2CCN(C(=O)CCn3nnc4ccccc43)CC2)c1 | 2 | -1 | · | 9.4* | -2 | -1 | 7 | 1
NS(=O)(=O)c1ccc(N=Nc2c(O)ccc3ccccc23)cc1 | -4 | -3 | -2 | 8.8* | -3 | -2 | 0 | 3
Cc1cccc(NC(=O)c2nc[nH]c2C(=O)NCCCCNC(=O)c2[nH]cnc2C(=O)Nc2cccc(C)c2)c1 | 0 | -1 | 0 | 1 | 1 | 0 | · | ·
COc1ccc(C(=O)Nc2nc3ccccc3[nH]2)cc1OC | 7 | -1 | 0 | 11* | 2 | 2 | 6 | 10*
CCC(=O)Nc1ccc(NC(=O)CSc2nnnn2-c2cccnc2)cc1C | -3 | -1 | 0 | 9.7* | 0 | 0 | -2 | 1
Nc1ncnc(Sc2ncccn2)c1[N+](=O)[O-] | -1 | -2 | 3 | 18* | 0 | 0 | -13 | 2
CCCn1nnc(NC(=O)c2cccc(OCC)c2)n1 | 8 | -1 | 2 | 5 | 0 | 1 | · | ·
O=C(c1ccc(CS(=O)c2ccccc2Cl)o1)N1CCCCCC1 (centres undefined) | 4 | -1 | 1 | 2 | -1 | -2 | · | ·
SMILES | hgDAF-12 ag | ssDAF12 agonist | DAX1 inh-1 | SMARCA2 activ | hcDAF12 agonist | DAX1 inh-2 | SMARCA2 conf | VP16 Luc act
O=C(N/N=C/c1ccc2c(c1)OCO2)c1ccc2c(c1)OCCO2 | 13* | -1 | 1 | 10* | 1 | 1 | 4 | 5
O=C(NC1=NCCS1)c1sc2cc(Cl)cc(Cl)c2c1Cl | 0 | 0 | 1 | -4 | -3 | 0 | · | ·
C[C@H](CO)N1C[C@H](C)[C@H](CN(C)CC2CCCCC2)Oc2ccc(NS(=O)(=O)c3ccc(F)cc3)cc2CC1=O | -1 | -1 | 0 | 1 | 1 | 0 | · | ·
O=C(C=Cc1ccccc1)c1c[nH]c2ccccc2c1=O | 0 | -1 | -5 | 5 | 0 | -5 | · | ·
Cc1ccc(NC(=O)c2ccc(OC(=O)C(C)Oc3ccc(Cl)cc3C)cc2)cc1 (centres undefined) | 5 | -1 | 0 | 11* | 3 | 1 | 8.0* | 1
CSc1ccc(OC2(C)CCN(Cc3cc4ccccc4o3)C2)cc1 (centres undefined) | -2 | -1 | · | -3 | -1 | -1 | · | ·
COC(=O)C1=C(C)N(CCc2cc(OC)c(OC)c(OC)c2)C(=O)N[C@H]1c1ccccc1 | 1 | -1 | 1 | 0 | -2 | 0 | · | ·
Cc1cc(N/N=C/c2ccccc2Br)nc2ccccc12 | 3 | -1 | 0 | -1 | 1 | 0 | · | ·
CCC[C@H]1[C@@H](OC(=O)N2CCN(c3ccccc3)CC2)CC[C@@]23CCCN2C(=O)CCC[C@@H]13 | 2 | -2 | · | · | -3 | · | · | ·
C/C(=N\NC(=O)c1cc(Br)ccc1O)c1cccs1 | 7 | -1 | 2 | 3 | 3 | 2 | · | ·
CC(=O)N1CCC(CCCC2CCN(C(C)=O)CC2)CC1 | 0 | -1 | 0 | -1 | 1 | 0 | · | ·
Cc1nn(CCOc2ccccc2)c(=O)n1-c1c(F)cccc1F | 11* | -1 | 3 | 9.8* | 2 | 2 | 3 | 8.0*
COc1ccc(NC(=O)C2CCCN(c3ncccn3)C2)cc1 (centres undefined) | 6 | 0 | 4 | 8.4* | 2 | 1 | 6 | 5.2*
CCc1ccc(OC(=O)Nc2ccccc2)cc1 | 11* | 1 | 3 | 10* | 6.2* | 2 | 9.2* | 12*
O=C(CCSc1ccccc1)N1CCOCC1 | 10 | -1 | 2 | 4 | 5 | 2 | · | ·
